Compounds without any hit were thinned out: in the full panel of roughly 83,000, 20% have a hit.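 How to read the values: 0–100, growth inhibition (40 = 60% inhibited); 0, no net growth; -100 to 0, cell death (-40 = 40% of starting cells died; -100 = all dead).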 Values without a mark were called inactive. The source made the active and inactive calls. How the source made its calls: active means growth percent below 10; inactive means the rest.

This passage reports growth results from PubChem BioAssay (NCI).

Test systems include SK-MEL-2 melanoma; EKVX NSCLC; UO-31 renal; TK-10 renal; ACHN renal; CAKI-1 renal; CCRF-CEM leukemia; MOLT-4 leukemia; SR leukemia; RPMI-8226 leukemia; OVCAR-8 ovarian; OVCAR-5 ovarian; OVCAR-4 ovarian; SK-OV-3 ovarian; IGROV1 ovarian; OVCAR-3 ovarian; HS 578T breast; NCI/ADR-RES ovarian; A498 renal; SN12C renal.
What all share (experiment): NCI-60 one-dose screen, 48 h (100 = growth as untreated, 0 = no growth, -100 = all killed)
Holding throughout (details): 10 µM unless noted

As for `CNC(=O)c1cc(Oc2ccc(NC(=O)Nc3ccc(Cl)c(SC)c3)c(F)c2)ccn1`, the growth was 21.6% in the experiment on SK-MEL-2 melanoma; 32.4% with EKVX NSCLC; 42.6% in the experiment on UO-31 renal; 55.3% in the experiment on TK-10 renal; 52.6% in the experiment on ACHN renal; 70.1% with CAKI-1 renal. Moreover, the growth with CCRF-CEM leukemia is 40.7%; in the experiment with MOLT-4 leukemia, 22.8%; in the experiment with SR leukemia it was 31.4%; with RPMI-8226 leukemia it was 27.6%; with OVCAR-8 ovarian, 49.9%; in the experiment with OVCAR-5 ovarian, 77.8%. Also, the growth in the experiment with OVCAR-4 ovarian was 16.3%; in the experiment with SK-OV-3 ovarian it was 79.5%; in the experiment with IGROV1 ovarian, 56.4%; in the experiment on OVCAR-3 ovarian, 61.2%; in the experiment on HS 578T breast it was 56%; in the experiment with NCI/ADR-RES ovarian, 47.8%.

For the molecule `O=c1cc(/C(=C2/C=CC=N2)c2ccc[nH]2)c2cc(Cl)ccc2o1`, the growth in the experiment with SK-MEL-2 melanoma was 62.4%; with EKVX NSCLC, 44.8%; in the experiment with UO-31 renal, 41%; in the experiment with TK-10 renal, 63%; with ACHN renal, 48%; in the experiment with CAKI-1 renal it was 55.7%. For the same molecule, the growth in the experiment with A498 renal was 10.8%; with CCRF-CEM leukemia, 28.3%; in the experiment on MOLT-4 leukemia it was 7.2% (active); in the experiment on RPMI-8226 leukemia, 51%; in the experiment on OVCAR-8 ovarian, -4.06% (active); in the experiment with OVCAR-5 ovarian, 93.1%. Also, the growth is 77% with OVCAR-4 ovarian; 34.8% in the experiment on SK-OV-3 ovarian; 31.5% in the experiment on IGROV1 ovarian; -20.3% (active) in the experiment on OVCAR-3 ovarian; 22.2% in the experiment on HS 578T breast; 5.06% (active) with NCI/ADR-RES ovarian.

Consider `COc1cccc2c1C(=O)c1c(O)c3c(c(O)c1C2=O)C[C@](O)(C(=O)CO)C[C@H]3O[C@@H]1C[C@@H](NC(=O)CCCCCN(C)C2(c3ccc(F)cc3)CC3CCC2C3)[C@H](O)[C@@H](C)O1` (stereo partly specified), for which the growth in the experiment on SK-MEL-2 melanoma is 73.5%; with EKVX NSCLC, 33.9%; with UO-31 renal, 62.8%; with TK-10 renal, 68.7%; with ACHN renal, -77.4% (active); with CAKI-1 renal, 52.6%. The growth is 54.6% with A498 renal; -22.2% (active) with CCRF-CEM leukemia; -27.7% (active) in the experiment on MOLT-4 leukemia; -45.7% (active) in the experiment on SR leukemia; -35.4% (active) in the experiment on RPMI-8226 leukemia; 21.5% in the experiment with OVCAR-8 ovarian. Also, the growth was -51.6% (active) with OVCAR-5 ovarian; 0.206% (active) in the experiment with OVCAR-4 ovarian; 79.5% in the experiment on SK-OV-3 ovarian; 56% in the experiment with IGROV1 ovarian; 5.02% (active) in the experiment on OVCAR-3 ovarian; 57.6% in the experiment with HS 578T breast. For the same molecule, the growth with NCI/ADR-RES ovarian was 80.2%.

On to `CCCn1c(=O)[nH]c(N)c([C@H]2c3ccccc3Oc3[nH]c(=O)n(CCC)c(=O)c32)c1=O`, for which the growth in the experiment with SK-MEL-2 melanoma is 92%; in the experiment with EKVX NSCLC, 93.2%; in the experiment on UO-31 renal it was 78.8%; in the experiment with TK-10 renal, 79%; with ACHN renal, 73.6%; in the experiment on CAKI-1 renal, 86.1%. Further, the growth in the experiment on A498 renal is 92.9%; with CCRF-CEM leukemia, 14.3%; with MOLT-4 leukemia, 39.5%; in the experiment on SR leukemia, 4.41% (active); in the experiment with RPMI-8226 leukemia, 81.7%; in the experiment on OVCAR-8 ovarian, 78.9%. The growth in the experiment with OVCAR-5 ovarian was 99.4%; in the experiment on OVCAR-4 ovarian, 64.6%; in the experiment on SK-OV-3 ovarian, 104%; in the experiment on IGROV1 ovarian, 89%; in the experiment on OVCAR-3 ovarian, 13.8%; with HS 578T breast it was 92.8%. The growth in the experiment on NCI/ADR-RES ovarian is 94.8%.

As to `O=C(Cn1cccc(Nc2ccccc2)c1=O)Nc1ccccc1`, the growth in the experiment on SK-MEL-2 melanoma is 121%; with SN12C renal it was 104%; with UO-31 renal it was 91.6%; in the experiment on TK-10 renal, 107%; in the experiment with ACHN renal, 103%; in the experiment with CAKI-1 renal it was 97.6%. In addition, the growth in the experiment with A498 renal is 65.6%; with CCRF-CEM leukemia it was 105%; in the experiment on MOLT-4 leukemia, 110%; with SR leukemia, 104%; in the experiment with RPMI-8226 leukemia, 100%; with OVCAR-8 ovarian it was 102%. Moreover, the growth in the experiment with OVCAR-5 ovarian was 90.1%; in the experiment with OVCAR-4 ovarian it was 102%; in the experiment on SK-OV-3 ovarian, 104%; with IGROV1 ovarian, 119%; with OVCAR-3 ovarian, 115%; in the experiment with HS 578T breast, 102%.

For the molecule `COc1cccc(-c2nc3sccn3c2-c2ccnc(NCCCNS(=O)(=O)c3c(Cl)cccc3Cl)c2)c1`, the growth is 67.5% in the experiment on SK-MEL-2 melanoma; 60.9% in the experiment with SN12C renal; 32.4% in the experiment on UO-31 renal; 100% in the experiment with TK-10 renal; 49.9% in the experiment with ACHN renal; 44.1% with CAKI-1 renal. The growth in the experiment on A498 renal was 71.3%; in the experiment with CCRF-CEM leukemia, 31.9%; in the experiment on MOLT-4 leukemia it was 28.9%; with RPMI-8226 leukemia, 4.47% (active); in the experiment on OVCAR-8 ovarian, 51.5%; in the experiment on OVCAR-5 ovarian, 85.6%. Further, the growth is 56.7% in the experiment with OVCAR-4 ovarian; 90.4% in the experiment on SK-OV-3 ovarian; 72.1% with IGROV1 ovarian; 69.8% in the experiment with OVCAR-3 ovarian; 76.1% in the experiment with HS 578T breast; 29.9% in the experiment on NCI/ADR-RES ovarian.

Turning to `OCCNc1nccc(N2CCN(c3ccnc4cc(Cl)ccc34)CC2)n1`, the growth in the experiment with SK-MEL-2 melanoma was 84.1%; with SN12C renal it was 84.5%; in the experiment with UO-31 renal, 47.7%; with TK-10 renal, 94.4%; in the experiment with ACHN renal, 92.5%; with CAKI-1 renal, 77%. Further, the growth in the experiment with A498 renal is 15.5%; in the experiment with CCRF-CEM leukemia it was 66.5%; with MOLT-4 leukemia, 52.4%; in the experiment with SR leukemia it was 17.4%; in the experiment with RPMI-8226 leukemia, 89.3%; in the experiment with OVCAR-8 ovarian, 94.6%. In addition, the growth is 102% in the experiment on OVCAR-5 ovarian; 77.5% with OVCAR-4 ovarian; 85.2% in the experiment on SK-OV-3 ovarian; 55.7% in the experiment with IGROV1 ovarian; 92.1% in the experiment on HS 578T breast.

Take `CC(=O)Nc1ccc(-n2c(O)c(/C=N/NC(=O)Cc3ccccc3Nc3c(Cl)cccc3Cl)sc2=S)cc1`: the growth with SK-MEL-2 melanoma is 113%; in the experiment with SN12C renal, 104%; with UO-31 renal it was 84.1%; with TK-10 renal, 112%; in the experiment on ACHN renal, 99.1%; with CAKI-1 renal it was 84.9%. The growth was 97.1% with A498 renal; 96.7% with CCRF-CEM leukemia; 94.2% in the experiment with MOLT-4 leukemia; 72.9% with SR leukemia; 106% in the experiment with RPMI-8226 leukemia; 91.7% in the experiment on OVCAR-8 ovarian. Moreover, the growth with OVCAR-5 ovarian was 114%; with OVCAR-4 ovarian it was 105%; in the experiment with SK-OV-3 ovarian, 111%; with IGROV1 ovarian, 96.7%; with OVCAR-3 ovarian, 116%; in the experiment on HS 578T breast, 92.5%. Also, in the experiment with NCI/ADR-RES ovarian, the growth was 101%.

Take `COc1cc(-c2nc3cc(Cl)c(Cl)cc3[nH]2)ccc1OCC(=O)N=Nc1c(O)[nH]c2ccccc12`: the growth in the experiment on SK-MEL-2 melanoma is -80.7% (active); in the experiment with SN12C renal, -69.7% (active); with UO-31 renal, 93.5%; in the experiment with TK-10 renal, -12% (active); in the experiment on ACHN renal, 20%; in the experiment with CAKI-1 renal, -46.8% (active). The growth in the experiment on A498 renal is -45.9% (active); with CCRF-CEM leukemia, -44.8% (active); in the experiment with MOLT-4 leukemia, -50.7% (active); with SR leukemia it was -27.7% (active); in the experiment with RPMI-8226 leukemia, -45.2% (active); with OVCAR-8 ovarian it was -59% (active). In addition, the growth in the experiment with OVCAR-5 ovarian is -75% (active); in the experiment with OVCAR-4 ovarian, -92.7% (active); in the experiment on SK-OV-3 ovarian it was -28.2% (active); with IGROV1 ovarian, -86.8% (active); with OVCAR-3 ovarian it was -98.1% (active); with HS 578T breast, -47.9% (active). In the experiment with NCI/ADR-RES ovarian, the growth is 85.3%.

Turning to `c1ccc(-c2cc3n4c(-c5ccccc5)nn(-c5ccccc5)c4cnc-3n2)cc1`, the growth with SK-MEL-2 melanoma was 72.6%; in the experiment with SN12C renal, 62.6%; in the experiment with UO-31 renal, 60.7%; in the experiment with TK-10 renal it was 24.5%; in the experiment on ACHN renal, 68.2%; in the experiment on CAKI-1 renal it was 59.5%. In addition, the growth in the experiment with A498 renal is 78.1%; in the experiment on CCRF-CEM leukemia, 86.4%; in the experiment with MOLT-4 leukemia, 88.9%; in the experiment with RPMI-8226 leukemia, 84.5%; in the experiment with OVCAR-8 ovarian, 58.1%; in the experiment with OVCAR-5 ovarian it was 92.3%. In addition, the growth in the experiment on OVCAR-4 ovarian is 43.5%; in the experiment on SK-OV-3 ovarian, 63.8%; in the experiment with OVCAR-3 ovarian it was 60.3%; in the experiment with HS 578T breast it was 31.6%; in the experiment on NCI/ADR-RES ovarian, 84.4%.

Regarding `Cc1ccc(NC(=O)C2CCC(CN3CCN(C)CC3)CC2)cc1Nc1nccc(-c2cccnc2)n1` (stereo unspecified), the growth with SK-MEL-2 melanoma is 112%; in the experiment on SN12C renal, 91.9%; with UO-31 renal it was 83.3%; in the experiment with TK-10 renal, 121%; with ACHN renal it was 94.9%; in the experiment with CAKI-1 renal, 95.5%. Moreover, the growth is 89.6% in the experiment on A498 renal; 109% in the experiment with CCRF-CEM leukemia; 89.8% in the experiment on MOLT-4 leukemia; 90.9% in the experiment on SR leukemia; 96.6% with RPMI-8226 leukemia; 111% with OVCAR-8 ovarian. Also, the growth was 92% with OVCAR-5 ovarian; 108% with OVCAR-4 ovarian; 110% in the experiment with SK-OV-3 ovarian; 110% with IGROV1 ovarian; 103% with OVCAR-3 ovarian; 85.1% in the experiment on HS 578T breast. Further, the growth with NCI/ADR-RES ovarian was 97.5%.
